# Bioassay records deposited in PubChem by Broad Institute.
# Not all results are given here.
# aSyn UTR act: Activators working through SNCA 5'UTR binding (MLPCN) | alpha-synuclein 5'UTR reporter, activators screen | activity score, % (tested at 7.5 µM), hits read low | 300,000 compounds, 7.1% hits | AID 1814; in the data active = activity score below about -60%
# An asterisk follows results filed as active.
SMILES,aSyn UTR act
CC(=O)Nc1nc2ccccc2n1Cc1ccc(Cl)cc1,51
Cc1c(OCC(=O)NC2CC(C)(C)NC(C)(C)C2)ccc2c1oc(=O)c1ccccc12,-107*
CC1CCN(c2ccc(-c3cccs3)nn2)CC1,102
COc1ccc2cc(C(=O)N3CCc4ccccc43)[nH]c2c1,-122*
O=C(NCCc1ccccc1)c1cccnc1,-99*
O=C(O)c1ccc(-c2noc(-c3ccccc3C(F)(F)F)n2)cc1,-109*
COc1cccc2sc(NC(=O)c3ccc(Br)s3)nc12,-146*
COc1ccc2c(=O)c(-c3ccccc3)coc2c1,-65*
COc1ccc(C(=O)O/N=C(\N)c2ccccc2)cc1,-82*
CCOc1ccccc1NC(=O)c1cc2ccccc2oc1=O,-95*
CC1(C)Cc2c(sc(NC(=O)Nc3ccccc3)c2C(N)=O)CO1,-158*
Cc1cc(Cl)ccc1NC(=O)c1ccc2c(c1)OCO2,-231*
O=C(Nc1ccc2oc(-c3ccc(Cl)c(Cl)c3)nc2c1)c1ncn[nH]1,-168*
Brc1ccc(C2=NC(Cc3ccccc3)CO2)cc1 (stereo unspecified),-176*
COc1ccc(NC2=C(Cl)C(=O)N(CCc3ccccc3)C2=O)c(OC)c1,-177*
O=C(Nc1nccs1)c1ccc(-c2ccc(F)cc2)o1,-260*
CN1CCN(CC(=O)Nc2nc(-c3c[nH]c4ccccc34)cs2)CC1,-62*
COc1ccc(CN2CCN(c3nc4ccccc4s3)CC2)cc1,-69*
O=C(N/N=C/c1ccc(O)cc1O)c1ccc(CN2C(=O)c3cccc4cccc2c34)cc1,62
COc1ccc(/C=C2\CCC(C3CCCC3)C2=O)cc1 (stereo unspecified),-179*
CCOc1ccc(/C=N/n2c(C)nc3ccccc3c2=O)cc1,-67*
CN(C)CCN(C(=O)c1ccc2c(c1)OCCO2)c1nc2ccc(Cl)cc2s1,-159*
Cc1ccc2nc(-c3ccc(NC(=O)CSc4ccccc4)cc3)[nH]c2c1,-98*
O=C(Nc1nc(-c2cccnc2)cs1)c1cccc([N+](=O)[O-])c1,-84*
N#Cc1ccc(-c2ccc(Cl)cc2)nc1SCC(=O)c1cccc(Cl)c1,-81*
SMILES,aSyn UTR act
COc1cccc(NS(=O)(=O)NC(=O)c2cn(C)c3ccccc23)c1,-69*
Fc1ccc(Oc2nc(-c3ccccn3)nc3ccccc23)cc1,-95*
COC(=O)/C(=C\c1ccc(O)cc1)c1nc2ccccc2[nH]1,-186*
O=C(NC1CCCCC1)c1cc(-c2ccc(O)cc2)on1,-153*
COC(=O)c1sccc1NC(=O)c1cc2c(s1)CCCC2,-133*
COc1ccc(-n2nc([N+](=O)[O-])c(=NCc3ccco3)n2O)cc1,-83*
COc1ccc(-c2csc(N)n2)cc1,-101*
O=[N+]([O-])c1ccc(Cc2nnc(-c3ccc(F)cc3)o2)cc1,-86*
Cc1ccc2[nH]c(SCC(=O)N3CCOCC3)nc2c1C,-110*
Cc1ccc(-c2nn(-c3ccccc3)cc2CO)cc1,-104*
COc1ccc(C2CC(c3ccccc3)=NN2C(=O)c2cccs2)cc1 (stereo unspecified),-92*
COC(=O)c1nc(NC(=S)NC(=O)c2cccs2)sc1C,-80*
Cc1cc(C(=O)COC(=O)c2ccc3c(c2)OCO3)c(C)n1Cc1cccs1,-65*
Fc1cc(F)c2nc(N3CCCC3)sc2c1,-93*
Brc1cc2c(cc1/C=N/Nc1nc3ccccc3s1)OCO2,-117*
O=C(Nc1ccc(NC(=O)c2ccccc2Br)cc1)c1ccccc1,-84*
C/C(CC(=O)Nc1cc(C)ccn1)=N\NC(=O)c1cccc(C)c1O,-63*
CC(=O)c1sc(-c2ccc(Cl)cc2)nc1C,-101*
Cc1ccc(Oc2ncc(CN3CCOCC3)s2)cc1,-78*
O=C(NNC(=S)Nc1cccc(Cl)c1)c1ccccc1,-104*
N#C/C(=C/c1ccc(O)c(O)c1)c1nc2ccccc2[nH]1,-148*
COc1cccc(NC(=O)C(=O)NCCCN2CCCC2=O)c1,-65*
O=C(c1ccc(S(=O)(=O)c2ccccc2Cl)c([N+](=O)[O-])c1)N1CCCCCC1,-98*
N#C/C(=C\c1ccc(N2CCCCC2)o1)C(=O)Nc1cccc(Br)c1,-178*
CC(=O)Nc1ccc2nc3ccccc3nc2c1,-82*
SMILES,aSyn UTR act
c1ccc(-c2noc(-c3ccc4ccccc4c3)n2)nc1,113
Nc1ccc(Nc2nc(-c3ccncc3)cs2)cc1,-135*
CCn1nnc2cc(C(=O)NCCc3ccccc3F)ccc21,63
COCCN1CCN(C(=O)c2cc(COc3cc(C)ccc3C)on2)CC1,-127*
O=C(NCCc1ccccc1F)c1cccc2cccnc12,-147*
CCCCN=C1NN=C(c2cc3ccccc3o2)CS1,-106*
CC(C)C(C(=O)Nc1nccs1)c1ccc(Cl)cc1 (stereo unspecified),58
O=C(NC(Nc1ncc(S(=O)(=O)c2ccc([N+](=O)[O-])cc2)s1)(C(F)(F)F)C(F)(F)F)c1ccc(Cl)cc1,73
Oc1ccccc1/C=N/Nc1cccc2cccnc12,-234*
CC(c1ccccc1)c1nnc(NC(=O)c2ccc3c(c2)OCO3)s1 (stereo unspecified),-139*
O=C(NC(=S)Nc1ncccn1)c1ccc(Cl)cc1Cl,-165*
O=C1c2ccccc2NC(c2ccccc2O)N1c1ccc(F)cc1 (stereo unspecified),-98*
O/N=C/c1ccc(OCc2ccccc2F)c(Cl)c1,-92*
Cn1c(SCc2cccc(F)c2)nnc1-c1cnccn1,-98*
CC(=O)Nc1ccc(SCCCC(=O)c2ccccc2)cc1,-161*
CCOC(=O)C1CCN(c2ncnc3c2cnn3-c2ccc(Cl)cc2)CC1,65
COc1cccc(C2Nc3ccccc3C(=O)N2c2ccc(F)cc2)c1O (stereo unspecified),-99*
CCN1CCN(c2cc(C)c3cc(NC(=O)c4ccc(OC)c(OC)c4)ccc3n2)CC1,-72*
CCCCOc1ccc(N2C(=O)CC(N(O)c3ccccc3)C2=O)cc1 (stereo unspecified),-85*
CCc1ccc(-c2ccc(SCC(=O)NCC3CCCO3)nn2)cc1 (stereo unspecified),-94*
Cc1cccc2c1cnn2C(=O)Nc1ccccc1Cl,-143*
Nc1ccc(C(=O)N/N=C/c2cn(Cc3ccc(F)cc3)c3ccccc23)cc1,64
O=C(Nc1ccccc1)c1cc2ccc3ccccc3c2s1,-90*
COc1ccc(C(=O)/C=C/Sc2nc3ccccc3o2)cc1,-169*
O=C(NCCC1=CCCCC1)c1cnccn1,-114*
SMILES,aSyn UTR act
COc1ccc(/C(N)=N/OC(=O)/C=C/c2ccccc2)cc1,-88*
O=C(Nc1ccc(NC(=O)c2ccco2)cc1)c1ccco1,-109*
O=C(NN=C1C2CC3CC1CC(Cl)(C3)C2)c1ccccn1,-137*
C/C(=N\NC(=O)c1ccccc1)c1nc2ccccc2n1C,62
CCC(=O)NCCc1nc2cc(NC(=O)c3ccc(Cl)cc3)ccc2n1C,-175*
COc1ccc2c(C)cc(SCC(=O)Nc3nsc(-c4ccc(C)cc4)n3)nc2c1,-82*
Cc1cccc(NC(=O)c2ccccc2OCC(=O)c2ccc(F)cc2)c1,30
Cc1ccc(SCC(=O)Nc2cccc(-c3nnc(-c4ccco4)o3)c2)cc1,-144*
O=C(Nc1nccs1)c1c(O)c2c([nH]c1=O)CCCC2,-209*
CC(=O)Oc1cc(O)c2c(=O)c(OC(C)=O)c(-c3ccc(OC(C)=O)c(OC(C)=O)c3)oc2c1,-116*
Cc1ccc(OCC(=O)O/N=C(\N)c2ccccn2)cc1C,-99*
O=C(c1ccc(S(=O)(=O)c2cccc(Cl)c2)c([N+](=O)[O-])c1)N1CCN(c2ccccn2)CC1,-62*
Cc1ccc(SCc2ccc(C(=O)Nc3nccs3)o2)cc1,-79*
